Lassa entry inh – qHTS for Inhibitors of binding or entry into cells for Lassa Virus. Lassa virus pseudotype entry inhibition, cell reporter. Potency, µM (top dose mostly 37.9 µM), usual class: inhibitors. 300,000 compounds, 1.2% hits. AID 540256, 2011; calls by dose curve; tested in HEK293 cells; also: nearly all actives have a fitted effect of over 50% in size
FMDV antiviral – High Throughput Screening for Foot and Mouth Disease Virus Antivirals; Potency, µM (highest dose often 57.9 µM), usual class: inhibitors; 410,000 compounds, 1.2% hits; FMDV antiviral cell-based qHTS; calls by dose curve; tested in HEK293T cells; also: read-out not given here; nearly all actives have a fitted effect of over 45% in size
FBPA Giardia inh – qHTS Assay for Inhibitors of Fructose-1,6-bisphosphate Aldolase from Giardia Lamblia | A8B2U2 | 290,000 compounds, 0.71% hits | Potency, µM (doses to about 59.6 µM), usual class: inhibitors | AID 2451, 2010 | purified Giardia FBPA; also: nearly all actives have a fitted effect of over 55% in size
Target sequence (A8B2U2 whole entry, looked up): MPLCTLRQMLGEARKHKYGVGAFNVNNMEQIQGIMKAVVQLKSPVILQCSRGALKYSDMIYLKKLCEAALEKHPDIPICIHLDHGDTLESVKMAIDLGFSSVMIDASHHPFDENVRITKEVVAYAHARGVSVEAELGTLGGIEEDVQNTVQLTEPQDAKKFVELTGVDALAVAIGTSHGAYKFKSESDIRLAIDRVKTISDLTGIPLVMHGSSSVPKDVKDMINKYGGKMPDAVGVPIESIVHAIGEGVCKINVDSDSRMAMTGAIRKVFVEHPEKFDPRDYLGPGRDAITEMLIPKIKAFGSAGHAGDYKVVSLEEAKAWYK
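40 nM FBPA preincubated 10 min at RT with compound (up to 57.5 uM final), then substrate plus GAPDH/TPI/NAD/arsenate coupling and diaphorase/resazurin added. Fluorescence read after 20 min at RT, 525/598 nm.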
HCMV inh – qHTS Assay for inhibitors of the human cytomegalovirus (HCMV); 410,000 compounds, 4.5% hits; activity change, negative = inhibition, % at 57.5 µM; HFF cells, HCMV-luciferase reporter, 72 h; stronger effect = lower value; in the data active = activity change below about -60%; inconclusive = no clear call, values can overlap the other calls; inactive = above about -39%
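Two-dose cell screen: HFF monolayers treated with compounds and infected with luciferase-expressing HCMV at 1 PFU/cell, 72 h at 37C, then lysed for luciferase measurement.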
Marburg entry inh – qHTS for inhibitors of binding or entry into cells for Marburg Virus. Marburg virus pseudotyped entry inhibition, cell reporter. 300,000 compounds, 1.8% hits. AID 540276, 2011. Potency, µM (titrated, usually from 37.8 µM), actives largely listed as inhibitors; calls by dose curve; tested in HEK293 cells
HCV inh – qHTS Assay for Inhibitors of Hepatitis C Virus (HCV); Huh7.5.1 HCVcc-Cre infection, luciferase reporter, 44 h; Potency, µM (series often up to 41.8 µM), most hits filed as inhibitors; 340,000 compounds, 3.4% hits; AID 651820, 2012
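Infectious HCV cell culture screen: compound-treated cells (1,000/well, pre-plated 4 h) are infected with HCVcc-Cre at roughly 0.5 moi and grown 44 h. Infection is quantified by luciferase signal after 15 min substrate incubation at room temperature.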
Hits are given with their value; – = inactive; ? = inconclusive; · = no result given; ! = not active in a repeat; [ ] = another dose, or the depositor's remark. The list is not random: actives were taken first. Their share in the collection is about 8.3%. Unless noted, calls follow the shape of the dose curve; as a rule, active = well fitted curve in the direction sought with a large enough effect; inconclusive = small, poorly fitted or top-dose-only effect, or another doubt; inactive = no such curve, though single readings can be large; an effect the other way counts as inactive or inconclusive.

SMILES	Lassa entry inh	FMDV antiviral	FBPA Giardia inh	HCMV inh	Marburg entry inh	HCV inh
O=C(Oc1ccc(C(=S)N2CCOCC2)cc1)c1ccc(Br)cc1	–	–	–	-60.4	–	–
N#Cc1cccc(NC(=O)CNc2cccc(S(=O)(=O)N3CCCCC3)c2)c1	–	35µM	·	?	?	?
COc1ccc(CC(N)C(=O)N[C@H]2[C@@H](O)[C@H](n3cnc4c(N(C)C)ncnc43)O[C@@H]2CO)cc1 (some centres undefined)	·	·	–	·	·	·
CCN(CC)Cc1c(O)ccc2c1O/C(=C\C=C\c1ccccc1)C2=O	·	–	–	?	·	–
CCCC(=O)NC(=S)Nc1ccccc1C(=O)OC	–	–	–	–	?	–
Cn1nc(-c2ccc(Cl)cc2)c2cc(C(=O)NCCCN3CCCC3)sc21	·	–	–	·	·	13µM
Cc1ccc(C)c(NC(=O)CN(C)C(=O)c2cccc(S(=O)(=O)N3CCCC3)c2)c1	–	–	·	–	–	–
O=C(N/N=C/c1cccs1)c1n[nH]c2c1CCCC2	2.2µM	–	–	-85	?	–
CCOc1ccccc1Nc1nnc(SC(C)C(=O)Nc2nc(-c3ccccc3)cs2)s1 (centres undefined)	6.3µM	–	–	–	3.5µM	?
COCOc1c2c(c(OCOC)c3c(OCOC)cccc13)C(=NNS(C)(=O)=O)C1=C2CCCC1	·	·	·	·	–	·
COc1ccc(CNc2oc(COc3ccc(Cl)cc3)nc2C#N)cc1	–	?	–	–	–	?
COC(=O)[C@@H]1[C@@H](CO)[C@@H]2Cn3c(cccc3=O)[C@H]1N2C(=O)Nc1cc(F)ccc1F	·	·	·	–	·	·
O=C1CC(c2ccccc2)Cc2[nH]c(=O)c(-c3nc(-c4cccc(Cl)c4)cs3)cc21 (centres undefined)	–	–	·	–	–	·
CCCN(C(=O)C1CCCN(c2ncnc3c2nc2n3CCCCC2)C1)c1ccccc1C (centres undefined)	·	·	·	–	·	·
CCSc1nnc2nc(C)cc(C)n12	–	–	–	–	–	–
c1ccc(-c2cn3ccccc3n2)cc1	–	–	·	–	11µM	–
CCNc1ccc(C(=O)OCC)cc1NC(=O)c1cccc(S(=O)(=O)N(C)c2ccccc2)c1	?	?	–	–	?	8.91µM
COc1cc(NC(=O)CN2c3cccc4cccc(c34)S2(=O)=O)cc(OC)c1OC	–	?	–	–	?	11µM
CCOC(=O)[C@]12CCCC=C1N(Cc1ccc(Cl)cc1Cl)C(=O)[C@H](CC(=O)NCc1ccc(OC)c(OC)c1)C2	·	?	·	-70.9	·	·
Cc1ccc(SCc2nc(-c3ccc(C(=O)NCC(C)c4ccccc4)cc3)oc2C)cc1 (centres undefined)	?	?	·	–	·	·
CCCCc1ccc(C2C3=C(CC(C)(C)CC3=O)NC3=C2C(=O)c2ccccc23)cc1 (centres undefined)	?	–	–	-86	?	13µM
CN(C)c1ccc(-c2nc(NCCc3cnc[nH]3)c3ccccc3n2)cc1	·	–	–	·	·	·
Cc1ccc(NC(=O)c2ccc(NCc3ccc(F)cc3)nc2)cc1	–	–	–	-105	–	–
CCCOc1ccccc1OCC(=O)Nc1ccc(S(=O)(=O)N2CCCCC2)cc1	?	–	·	–	?	?
Cc1ccc(C(=O)N2c3ccccc3OCC2C)cc1 (centres undefined)	·	–	–	–	·	–
SMILES	Lassa entry inh	FMDV antiviral	FBPA Giardia inh	HCMV inh	Marburg entry inh	HCV inh
COC(=O)Cc1ccc(NC(=S)N2CCN(c3cc(Cl)ccc3C)CC2)cc1	–	?	–	-70	?	10µM
Cc1ccc(-n2c(C)cc(C(=O)CSc3n[nH]c(N)n3)c2C)cc1	?	–	–	-70.1	–	?
C/C=C(/C)C(=O)O[C@H]1C[C@@]2(C)O[C@H]2[C@@H](OC(C)=O)C2(C)CC[C@@](O)(C(C)C)C12 (some centres undefined)	·	·	–	·	·	·
CCOc1ccc(N(CC)C(=O)COc2cc(=O)n(CC)c3ccccc23)cc1	–	–	–	-95.5	–	?
Cc1ccc(Cl)cc1N1CCN(C(=O)CN(c2ccccc2)S(=O)(=O)N(C)C)CC1	–	20µM	–	–	–	?
Cn1cc(SCC(=O)N2CCN(c3ccccc3)CC2)c2ccccc21	·	–	–	-84	·	?
Cc1ccc(-c2csc(NC(=O)C[n+]3cc(-c4ccccc4)n4c3CCC4)n2)cc1	?	–	–	–	?	2µM
CCCOc1ccc([C@@H]2C3CN(C(=O)OCC)CC=C3C(C#N)=C(N)C2(C#N)C#N)cc1OC (some centres undefined)	10.3µM	–	?	–	–	–
Cc1ccc(S(=O)(=O)Nc2cc(=O)[nH]c(SCc3ccccc3Cl)n2)cc1	?	?	–	-66.4	?	?
COC(=O)c1c(NC(=O)c2ccc(S(=O)(=O)N3CCCCC3)cc2)sc2c1CCN(C)C2	–	–	·	–	·	·
COc1cn(-c2ccccc2)nc1C(=O)Nc1ccc(C)cc1	?	–	–	–	?	?
CC(C)CCn1c(=O)c2sccc2n2c(CCCC(=O)NC(C)c3ccccc3)nnc12 (centres undefined)	–	–	·	–	·	·
CCOC(=O)c1cnc2c(C)cc(Cl)cc2c1N1CCN(C)CC1	–	–	–	-62	–	–
Cc1ccc(S(=O)(=O)N2CCN(c3ncnc4scc(-c5ccccc5)c34)CC2)cc1	11µM	–	·	–	?	?
S=C1SCN(Cc2ccco2)CN1Cc1ccco1	?	–	?	-99.1	?	14.1µM
C=C1CCCC2OC(CC3=CC4/C(C)=C/CC(C)CC(/C=C(\C)C(O)C5CC(O)C(O)C(CCC(O)/C=C/C(C)=C/CCC6=NCCC(C3)C64C)O5)OC(=O)CC3OC(C(O)C1)C(O)C3O)CC(O)C2O (centres undefined)	·	·	·	-78	·	·
CN1CCC(=C(c2ccccc2)c2ccc(Br)cc2)CC1	·	–	·	?	·	8.91µM
CCOC(c1cc(OC)cc([N+](=O)[O-])c1OC)C(C)C(OC)[C@@H](C)/C=C/CC(=O)OC (some centres undefined)	·	·	–[12.9 µM]	·	–	·
COc1ccc(/C=C/C(=O)O)cc1O	·	–	·	–	·	–
COc1ccccc1CCNc1ncnc2sc(C(=O)N3CCCN(C=O)CC3)c(C)c12	·	–	·	·	·	·
COc1ccc(CNC(=O)C(=O)NCC(c2cccnc2)N2CCN(c3ccccc3)CC2)cc1 (centres undefined)	–	–	·	?	·	·
C/C(CCC(=O)OC[C@H]1O[C@H](C#Cc2ccccc2)C=C[C@@H]1Oc1ccc(C)cc1)=N\OC[C@@H](O)COCc1ccco1	·	·	·	·	–	·
COc1ccc(Br)c(OC)c1C(=O)NC(=O)Nc1nc(C)cc(C)n1	–	–	20µM	–	–	–
Cc1coc2c(O)cc3c(c12)O[C@@]1(N2CCCCC2)C(=O)NCCC[C@@H]31	·	·	·	·	–	·
COc1cccc(N2CCN(C3CCCC(C)C3)CC2)c1 (centres undefined)	–	–	–	–	–	–
N#CC(C#N)=NNc1ccc(OC(F)(F)F)cc1	·	?	–	·	·	·
CCCOc1ccc2c(CC)cc(=O)oc2c1C	–	–	–	–	?	?
O=C1NC(=O)C(=Cc2cc3c(cc2[N+](=O)[O-])OCO3)C(=O)N1	–	–	–	-63	–	–

Compound activity: PubChem BioAssay, National Center for Advancing Translational Sciences (NCATS)
